Source: PubChem BioAssay AID1063 (University of Pittsburgh Molecular Library Screening Center, 2008)
Hit rate of the full screen: of about 200,000 compounds, about 18,000 (9%) were called active. Rule as the data show it: active = inhibition above about 50%; inactive = the rest. The entries come from a sample that favours actives as a whole. Where a SMILES comes first, the peptide text is derived from it. [ ]: non-standard residue; d: D form. ξ: configuration not given here. ξM = CSCCC(N)C(=O)O

Experiment: antileishmanial activity against promastigotes – primary screen (AID 1063);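 also: promastigotes grown with compound for 44 hours at 28 °C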
Details: Leishmania major promastigotes, resazurin fluorescence viability; at 10 µM; hits give high values

Compound | inhibition
CCSc1ccccc1C(=O)Nc1ccc2c(c1)OCO2 | 7.96% (inactive)
CCCC(C)C(=O)NCc1ccncc1 (stereo not given) | -1.46% (inactive)
Cc1ccc(OCC(=O)NNC(=S)NCc2ccccc2)cc1 | -2.06% (inactive)
COc1cccc2c(=O)n(CC(=O)N3CCCCCC3)ccc12 | -6.35% (inactive)
COc1ccccc1/C=C/CN1CCC(CO)(Cc2ccccc2)CC1 | 32.1% (inactive)
COc1ccc(C2CC(c3cccs3)=NN2C(=O)CSc2nncs2)cc1OC (stereo not given) | 8.19% (inactive)
CC(C(=O)N=Nc1c(O)n(C)c2ccc(Br)cc12)n1cnc2ccccc2c1=O (stereo not given) | 7.13% (inactive)
COc1ccc(CCNC(=O)CCCCn2c(=O)[nH]c3ccccc3c2=O)cc1OC | 1.29% (inactive)
CCNC(=S)Nc1ccc(OC(F)(F)F)cc1 | -1.95% (inactive)
CN1CCN(CC(=O)Nc2sc3c(c2C#N)CCC(C(C)(C)C)C3)CC1 (stereo not given) | 100% (active)
O=C(COC(=O)/C=C/c1nc2ccccc2s1)Nc1ccccc1Oc1ccccc1 | 51.7% (active)
CCCCCCCNc1nc(Cl)nc(NCCO)n1 | -8.89% (inactive)
O=C(/C=C/c1ccccc1[N+](=O)[O-])NCC1CCCO1 (stereo not given) | 64.4% (active)
CN(CC(=O)N1CCN(c2ccccc2)CC1)S(=O)(=O)c1cccs1 | -7.19% (inactive)
Cc1csc(NC(=O)Nc2ccccc2[N+](=O)[O-])n1 | 4.81% (inactive)
N/C(=N\OC(=O)c1ccc2c(c1)OCO2)c1ccc(Br)cc1 | 1.57% (inactive)
O=[N+]([O-])c1ccc(Sc2n[nH]c(-c3ccco3)n2)nc1 | 4.36% (inactive)
O=C(CCNS(=O)(=O)c1ccc(Br)s1)NCc1ccccc1Cl | 15.3% (inactive)
CC1=CC(C)(C)Nc2ccc(OC(=O)CN3C(=O)C4CCCCC4C3=O)cc21 (stereo not given) | 100% (active)
CN1CCN(CC(=O)Nc2cccc([N+](=O)[O-])c2)CC1 | -5.42% (inactive)
CC(Sc1nncn1C)C(=O)Nc1cc(C(F)(F)F)ccc1N1CCOCC1 (stereo not given) | -8.57% (inactive)
NC(=O)Cn1nc([N+](=O)[O-])nc1Oc1ccc(Br)cc1 | 33.2% (inactive)
Cn1nc(-c2ccc(N3CCOCC3)c(NC(=O)c3ccccc3)c2)c2ccccc2c1=O | 77% (active)
COc1ccc(CCNC(=O)CCn2c(=O)c3ccccc3n(CC(=O)NCC3CCCO3)c2=O)cc1OC (stereo not given) | -3.03% (inactive)

Compound | inhibition
O=C(O)CCc1nc2cc(Cl)ccc2n(Cc2ccccc2)c1=O | -0.11% (inactive)
CC(C)NC(=S)N1CCN(C(c2ccccc2)c2ccccc2)CC1 | 7.72% (inactive)
CC(=O)Nc1ccc(NC(=O)COc2ncnc3ccccc23)cc1 | -2.61% (inactive)
O=C(COC(=O)Cn1cnc2ccccc2c1=O)NCc1ccccc1Cl | 1.11% (inactive)
O=C(CSc1nc(C2CC2)nc2ccccc12)Nc1ccc2c(c1)OCCO2 | 6.82% (inactive)
Cc1ccc(C(=O)N2CCN(C3CCCCC3)CC2)s1 | -10.8% (inactive)
CC(C)NC(=O)NC(=O)CSc1nnc(-c2ccccc2F)n1N | -1.13% (inactive)
O=C(N/N=C/c1ccco1)c1ccc(NC(=O)C2CC2)cc1 | 5.98% (inactive)
Cc1ccccc1OCCOc1ccc([N+](=O)[O-])cc1/C=N/n1cnnc1 | 37.6% (inactive)
Cc1cc(C)c(C#N)c(N2CCC(C(N)=O)CC2)n1 | -0.97% (inactive)
CN1C(=O)/C(=N/OC(=O)c2ccccc2Br)c2ccccc21 | -16.5% (inactive)
S=C(NCc1ccc(Cl)cc1)NC12CC3CC(CC(C3)C1)C2 | 36.3% (inactive)
COC(=O)N/N=C/c1cn(CCCOc2ccc(C)cc2)c2ccccc12 | 55.6% (active)
O=C(CCc1nnc(CCCCc2ccccc2)o1)NC(c1cccnc1)C(F)(F)F (stereo not given) | 11.3% (inactive)
N#Cc1cccc(Nc2c3c(nc4ccccc24)CCCC3)c1 | 86.9% (active)
COC(=O)CNC(=O)C(CCSC)NC(C)=O (stereo not given) (Ac-[ξM]-Gly-OMe) | -3.76% (inactive)
CCOC(=O)C1C(=O)C=C(c2ccc(OC)cc2)CC1c1ccco1 (stereo not given) | 0.83% (inactive)
CCc1nnc(NS(=O)(=O)c2ccc(NC(=S)NC(=O)c3cccs3)cc2)s1 | -1.21% (inactive)
O=C(c1ccccc1Cl)N(Cc1ccccc1F)N1C(=O)CCCC1=O | -3.99% (inactive)
O=C(Nc1cccnc1)c1ccc(Cl)cc1[N+](=O)[O-] | 2.3% (inactive)
COc1ccccc1-n1cnc2cc(NS(=O)(=O)c3ccccc3)ccc21 | 98.3% (active)
COCCN(C(=O)c1ccccc1F)c1c(N)n(Cc2ccccc2)c(=O)[nH]c1=O | -1.31% (inactive)
CCN1C(=O)/C(=c2\s/c(=C3\Sc4ccccc4N3C)c(=O)n2C)N(C)C1=S | -4.84% (inactive)
Cc1cc(C#N)c(SCC(N)=O)nc1-c1ccc(F)cc1 | 2.96% (inactive)

Compound | inhibition
CCOC(=O)C1=C(CN2CCc3ccccc32)NC(=O)NC1c1cccc([N+](=O)[O-])c1 (stereo not given) | 82.8% (active)
COC(=O)C1=CN(Cc2ccc(OC)c(OC)c2)C=C(C(=O)OC)C1c1cccs1 | 100% (active)
Cc1ccc(C(=O)N/C(=C\c2ccco2)C(=O)N2CCSCC2)cc1C | 10.4% (inactive)
CCCOCC(O)CC(CC)C(=O)NNC(=S)Nc1ccccc1 (stereo not given) | -2.02% (inactive)
CCCCC(O)(CCCC)C(=O)NN(C(=O)CCl)c1ccccc1 | 54.5% (active)
O=C(CN1CCN(S(=O)(=O)/C=C/c2ccccc2)CC1)Nc1ccc(N2CCOCC2)cc1 | 7.17% (inactive)
CCN(C(=O)COC(=O)c1ccc(COc2ccc3c(C)cc(=O)oc3c2)cc1)C1CCS(=O)(=O)C1 (stereo not given) | -10.4% (inactive)
CCCCn1c(=O)c(C(C)=O)c(O)c2ccccc21 | -2.04% (inactive)
N/C(=N\OC(=O)CCc1ccccc1)c1cccnc1 | -5.44% (inactive)
O=C(c1ccc(F)cc1)N1CCC(n2nnc3ccccc32)CC1 | 1.08% (inactive)
COc1ccccc1C(=O)Nc1ccc(NC(=O)c2ccco2)c(C)c1 | 3.48% (inactive)
CCCOc1ccc(NC(=O)CC2C(=O)N(C)C(=S)N2Cc2ccc3c(c2)OCO3)cc1 (stereo not given) | 3.31% (inactive)
Cn1c(=NC(=O)c2ccc3c(c2)OCCO3)sc2cc(S(C)(=O)=O)ccc21 | -9.12% (inactive)
Cc1ccccc1C(OCCN(C)C)C1CCCCC1 (stereo not given) | 18.1% (inactive)
CSc1cccc(NC(=S)N(Cc2ccccc2)Cc2ccccn2)c1 | 17.4% (inactive)
O=[N+]([O-])c1ccc(N2CCN(CC(O)COc3ccccc3)CC2)cc1 (stereo not given) | 32.1% (inactive)
CCOc1cccc(/C=N/NC(=S)NCCN2CCOCC2)c1O | 4.68% (inactive)
Cc1cc(C)n(Cc2cnc(N3CCOCC3)s2)n1 | 0.31% (inactive)
CC(Oc1ccccc1)C(=O)NN1Cc2ccccc2C1=N (stereo not given) | -3.38% (inactive)
N#C/C(C(=S)Nc1ccccc1)=C1/NN=C(N2CCOCC2)N1c1ccccc1 | 4.1% (inactive)
Oc1ccc(Cl)cc1/C=N/c1nc2ccccc2[nH]1 | 63% (active)
C=CCOC(=O)C1=C[C@@H](c2ccccc2)C[C@@H](OCc2ccc(CO)cc2)O1 | 13.8% (inactive)
Cc1ccc(COc2ccc(C(=O)NN)cc2)cc1 | -1.34% (inactive)
O=C(c1ccc(N2CCOCC2)c([N+](=O)[O-])c1)N1CCN(S(=O)(=O)c2cccs2)CC1 | 26.9% (inactive)

Compound | inhibition
CC(=O)c1ccc(NC(=O)C(C)N(C)CC(=O)Nc2ccccc2Cl)cc1 (stereo not given) | 12.8% (inactive)
COc1ccc(CCN2C(=O)c3[nH]nc(-c4ccccc4O)c3C2c2ccc(C)cc2)cc1OC (stereo not given) | 75% (active)
CCN(CC)CCN(C(=O)c1ccc(N2C(=O)CCC2=O)cc1)c1nc2cc3c(cc2s1)OCO3 | 4.38% (inactive)
Cc1cccc(C(=O)Nc2ccc3c(c2)C(=O)N(CC(C)C)C3=O)c1 | -9.76% (inactive)
Cc1cc(C)cc(C(=O)NC2C(=O)N3C(C(=O)O)=C(CSc4nnc(C)s4)CSC23)c1 (stereo not given) | -0.22% (inactive)
Cc1ccc(C)c(NC(=O)CCC(=O)N/N=C2/CC(=O)CC(C)(C)C2)c1 | -2.4% (inactive)
Brc1cc(/C=N/n2cnnc2)oc1Br | -0.54% (inactive)
CC(C)CC(=O)N/C(N)=N/c1nc2ccccc2s1 | 95.3% (active)
CN(C)S(=O)(=O)c1cccc(NC(=S)NCc2ccc3c(c2)OCO3)c1 | -0.11% (inactive)
COc1ccc(/C=N/n2c(C)cc(C)cc2=O)cc1 | -6.47% (inactive)
OCCNCCOc1ccc(Cl)c(Cl)c1 | 78.9% (active)
c1ccc(-c2cc3c(NCC4COc5ccccc5O4)ncnc3s2)cc1 (stereo not given) | 98.8% (active)
CCC(C)(C)NC(=O)/C=C/c1cc(OC)c(OC)c(S(=O)(=O)N2CCc3ccccc32)c1 | -8.31% (inactive)
O=C(CCC(=O)N1CCCC1)Nc1ccc([N+](=O)[O-])cc1 | -1.46% (inactive)
CCOC(=O)c1cnc(-n2nc(C)cc2C)nc1NNc1cc(C)nc(-c2ccccc2)n1 | 100% (active)
COC(=O)/C(NC(C)=O)=C(\C)c1ccc(Cl)cc1 | 0.11% (inactive)
Cc1nc(S(=O)(=O)c2ccc(Br)cc2)nc2c1CCC2 | -6.99% (inactive)
COc1ccc(Cn2c(=O)cc(C)[nH]c2=S)cc1 | -4.72% (inactive)
Cc1ccc(S(=O)(=O)CC(=O)Nc2c(C)n(C)n(-c3ccccc3)c2=O)cc1 | 2.54% (inactive)
COCCSc1nnc(NC(=O)c2cc(OC)c(OC)cc2[N+](=O)[O-])s1 | -4.07% (inactive)
CCc1ccc(NC(=O)c2ccc(Cn3cc([N+](=O)[O-])cn3)cc2)cc1 | -3.55% (inactive)
COc1ccc(-n2nnnc2SCC(=O)NCc2cccs2)cc1 | -3.26% (inactive)
O=C(/C=C/c1ccc(F)cc1)NC(=S)NNC(=O)c1cccnc1 | 53.4% (active)
